The text below walks through data of PubChem BioAssay (NCATS).

Assay [1] concerns the target Flap endonuclease 1 (Homo sapiens) (UniProt P39748). Description: qHTS Validation Assay for the Inhibitors of Human Flap endonuclease 1 (FEN1) (AID 488816). The method, boiled down: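 Enzyme reagent 10 nM; cpds pinned; 15 min RT preinc.; substrate 50 nM final; reads t=0 and 15 min; no-enzyme buffer wells as neg. control; normalized data, 4-parameter Hill fit.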
In assay [2] the target is Chromobox protein homolog 1 (Homo sapiens) (UniProt P83916). Description: qHTS Validation Assay for Inhibitors of HP1-beta Chromodomain Interactions with Methylated Histone Tails (AID 488953). Further: nearly all actives have a fitted effect of over 50% in size. Further: potency means the concentration at half of the fitted maximal effect. The method, boiled down: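 AlphaScreen proximity signal from streptavidin donor and nickel chelate acceptor beads (final 10 ug/mL) after 30 min dark incubation. Compounds had 30 min at room temperature with preformed complex of 50 nM HP1-beta and 50 nM b-H3(1-18)K9me3 in PBS pH 7.4 with 0.01% Tween-20.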
Sequence of Chromobox protein homolog 1 (Homo sapiens) (P83916 whole entry, looked up): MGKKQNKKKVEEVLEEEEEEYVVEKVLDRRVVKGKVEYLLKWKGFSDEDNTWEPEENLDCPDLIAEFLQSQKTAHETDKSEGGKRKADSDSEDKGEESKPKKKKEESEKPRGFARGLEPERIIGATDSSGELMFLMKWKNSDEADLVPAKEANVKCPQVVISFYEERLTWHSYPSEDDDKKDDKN

In assay [3] the target is ATP-dependent 6-phosphofructokinase (Trypanosoma brucei brucei) (UniProt O15648). Description: qHTS Assay to Find Inhibitors of T. brucei phosphofructokinase: hit validation (AID 492961). Further: potency means the concentration at half of the fitted maximal effect. The method, boiled down:
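Compounds titrated; %activity normalized to 0x and 1x enzyme controls, curve-fitted. Readout: ADP-Glo luminescence after 45 min room-temperature reaction of 1.25 nM PFK, 0.1 mM ATP, 0.5 mM F6P, pH 8.0.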

Assay [4] addresses M-phase phosphoprotein 8 (Homo sapiens) (UniProt Q99549). Nature of the assay: qHTS Validation Assay for Inhibitors for MPP8 Chromodomain Interactions with Methylated Histone Tails (AID 488949). Further: nearly all actives have a fitted effect of over 55% in size. Further: potency means the concentration at half of the fitted maximal effect. The gist of the method: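 MPP8 (50 nM) was preincubated with biotinylated H3(1-18)K9me3 peptide (50 nM) in PBS pH 7.4, 0.01% Tween-20 for 30 min at room temperature, then with compounds for 30 min; binding was detected by AlphaScreen.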

The target in assay [5] is Transient receptor potential cation channel subfamily V member 1 (Homo sapiens) (UniProt Q8NER1). Nature of the assay: HTS Assay for Compounds that Act as Enhancers of the Vanilloid Receptor 1 (AID 488979). The method, boiled down:
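TRPV1 cells loaded with Fluo-8 calcium dye; compound added and Ca2+ signal (ex 480/em 520 nm) followed 3 min, then capsaicin at EC20 added and read 2 more min to detect enhancement.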

Assay [6] has as its target Thyrotropin receptor (Homo sapiens) (UniProt P16473). Description: qHTS Assay for Antagonists of the Thyroid Stimulating Hormone Receptor (AID 488980). Further: series mostly up to about 58 µM. The method, boiled down: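 HEK293 cells transfected with human TSHR, suspended in HEPES-buffered HBSS with 70 uM RO 20-1724, were treated with compounds plus TSH at EC80 (4 nM final). cAMP was measured by competitive HTRF (cryptate anti-cAMP antibody, cAMP-d2 acceptor).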

In assay [7] the target is Methanococcus maripaludis chaperonin (MmCpn) (UniProt Q6LX38). Nature of the assay: High-Throughput Screening for Modulators of Cytosolic Chaperonin Activity: MmCpn Primary Screen (AID 488978).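 Further: 50 nM MmCpn enzyme hydrolysing 30 µM ATP at 37 °C.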 The gist of the method:
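MmCpn (50 nM final) was preincubated with compound 5 min at RT, then 30 uM ATP (final) was added and the reaction ran 10 min at 37C. ADP produced was detected by Transcreener HTRF (ex 320 nm; em 590/665 nm).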

Assay [8] addresses D(1A) dopamine receptor (Homo sapiens) (UniProt P21728). Description: HTS Assay for Allosteric Agonists of the Human D1 Dopamine Receptor: Primary Screen for Agonists (AID 488981). The gist of the method:
(§1)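 Tetracycline-induced HEK293 Trex D1 cells with forced coupling to calcium, loaded with no-wash calcium dye; kinetic fluorescence read 180 s after compound addition for agonism, then a further 180 s after an EC20 dopamine challenge for potentiation.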

Assay [9] shares this target. Description: HTS Assay for Allosteric Agonists of the Human D1 Dopamine Receptor: Primary Screen for Potentiators (AID 488982). Further: potency means the concentration at half of the fitted maximal effect. The method, boiled down:
as §1

Assay [10] shares this target. Description: HTS Assay for Allosteric Agonists of the Human D1 Dopamine Receptor: Primary Screen for Antagonists (AID 488983).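 Further: calcium flux response to an EC80 dopamine challenge measured with no-wash dye; nearly all actives have a fitted effect of over 65% in size.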 Further: potency means the concentration at half of the fitted maximal effect. From the text: Dopamine receptors (DARs) are involved in the etiology and/or therapy of a number of neuropsychiatric and endocrine disorders. For instance, all receptor-based antiparkinsonian drugs work via stimulating the […] DAR subtype whereas all FDA-approved antipsychotic agents are antagonists of this receptor. […] There are three different types of allosteric modulators that we are seeking, two of which will stimulate or augment receptor signaling, allosteric agonists and potentiators, while the third, allosteric antagonists, will attenuate receptor signaling. The present primary screening assay measures compound agonism by tracking calcium flux in a […], inducible Hek293 Trex D1 cell line.
Freshly passaged cells are plated in 1536 well black, clear bottom plates at a density of 4000 cells/well in 3 ul of complete media containing 1x tetracycline inducer. After an overnight incubation at 30 C in 5% CO2, cells are loaded with 2 ul of the no wash Calcium Assay Kit (ABD Bioquest) and incubated at room temperature for 30 to 90 minutes. A 10 cycle (1 second/cycle) baseline measurement is taken and then the FDSS online 1536 pintool delivers 23 nl of compound library (as well as dopamine controls) to the plate. The plate is measured for kinetically at 1 cycle/sec for 180 seconds and is considered to be the agonist portion of the assay (eg, compounds which activate a positive calcium response during this portion are flagged as potential agonists). Following the 180 second read, 1 ul of an EC80 of dopamine is delivered by an onboard pipette head. Measurements are taken kinetically for an additional 180 seconds.

Results filed as inconclusive are left out. Where a call stands in place of a potency, no number is given. Calls of active or inactive are those of the source. The call rests on the fitted dose curve; in most records, active means well fitted curve in the direction sought with a large enough effect; inconclusive means small, poorly fitted or top-dose-only effect, or another doubt; inactive means no such curve, though single readings can be large; an effect the other way counts as inactive or inconclusive. Bridge positions count the residues as written; N and C are the ends. Square brackets hold non-standard residues; d marks the D form. Peptide text beside a SMILES is read from it. hArg = N=C(N)NCCCC[C@H](N)C(=O)O; Mpa = O=C(O)CCS

Sequence of Transient receptor potential cation channel subfamily V member 1 (Homo sapiens) (Q8NER1 whole entry, looked up): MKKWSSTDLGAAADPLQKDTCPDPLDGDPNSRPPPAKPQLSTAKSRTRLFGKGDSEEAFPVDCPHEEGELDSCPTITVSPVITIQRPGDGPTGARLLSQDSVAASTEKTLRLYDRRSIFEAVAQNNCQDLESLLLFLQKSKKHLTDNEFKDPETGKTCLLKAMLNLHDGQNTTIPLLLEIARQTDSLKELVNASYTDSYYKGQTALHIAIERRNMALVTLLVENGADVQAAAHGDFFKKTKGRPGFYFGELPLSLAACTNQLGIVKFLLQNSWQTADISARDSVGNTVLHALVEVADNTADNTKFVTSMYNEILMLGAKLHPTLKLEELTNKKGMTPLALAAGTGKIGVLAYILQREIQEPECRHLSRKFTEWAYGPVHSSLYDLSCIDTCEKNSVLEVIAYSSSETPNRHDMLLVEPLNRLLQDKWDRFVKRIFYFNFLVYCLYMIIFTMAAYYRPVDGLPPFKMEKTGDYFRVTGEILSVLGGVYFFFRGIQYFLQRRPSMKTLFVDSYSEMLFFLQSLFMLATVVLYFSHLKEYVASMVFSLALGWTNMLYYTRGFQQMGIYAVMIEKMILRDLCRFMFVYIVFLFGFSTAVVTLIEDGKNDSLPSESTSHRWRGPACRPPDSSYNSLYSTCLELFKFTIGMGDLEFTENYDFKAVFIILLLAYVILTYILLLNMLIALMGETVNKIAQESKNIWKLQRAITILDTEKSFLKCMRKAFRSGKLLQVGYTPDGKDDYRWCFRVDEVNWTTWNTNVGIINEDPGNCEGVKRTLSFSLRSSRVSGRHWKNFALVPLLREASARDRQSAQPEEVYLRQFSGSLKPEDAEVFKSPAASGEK
Sequence of D(1A) dopamine receptor (Homo sapiens) (P21728 whole entry, looked up): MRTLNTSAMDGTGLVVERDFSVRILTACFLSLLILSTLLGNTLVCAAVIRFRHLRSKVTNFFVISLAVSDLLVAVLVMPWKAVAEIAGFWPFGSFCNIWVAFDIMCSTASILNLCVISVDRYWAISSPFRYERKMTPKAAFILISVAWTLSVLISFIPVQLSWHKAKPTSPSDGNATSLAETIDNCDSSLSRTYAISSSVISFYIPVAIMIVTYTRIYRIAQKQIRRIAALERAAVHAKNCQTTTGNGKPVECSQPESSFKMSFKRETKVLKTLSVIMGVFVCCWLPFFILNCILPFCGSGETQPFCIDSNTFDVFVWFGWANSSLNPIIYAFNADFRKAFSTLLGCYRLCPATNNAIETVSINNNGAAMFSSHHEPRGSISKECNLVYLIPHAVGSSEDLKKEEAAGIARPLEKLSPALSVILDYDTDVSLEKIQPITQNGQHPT
Sequence of ATP-dependent 6-phosphofructokinase (Trypanosoma brucei brucei) (O15648 whole entry, looked up): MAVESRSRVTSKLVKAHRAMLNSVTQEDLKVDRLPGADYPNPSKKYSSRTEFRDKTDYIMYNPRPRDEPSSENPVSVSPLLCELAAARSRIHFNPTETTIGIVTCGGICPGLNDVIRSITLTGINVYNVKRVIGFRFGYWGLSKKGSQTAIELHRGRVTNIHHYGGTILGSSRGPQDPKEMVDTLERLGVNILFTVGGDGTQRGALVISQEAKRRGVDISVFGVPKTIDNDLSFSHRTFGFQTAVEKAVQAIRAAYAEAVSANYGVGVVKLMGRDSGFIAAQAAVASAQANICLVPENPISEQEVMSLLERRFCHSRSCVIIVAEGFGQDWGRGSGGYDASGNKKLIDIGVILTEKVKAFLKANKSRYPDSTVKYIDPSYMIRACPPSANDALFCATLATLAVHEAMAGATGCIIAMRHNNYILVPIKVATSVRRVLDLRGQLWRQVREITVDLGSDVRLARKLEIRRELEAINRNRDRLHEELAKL
Sequence of Flap endonuclease 1 (Homo sapiens) (P39748 whole entry, looked up): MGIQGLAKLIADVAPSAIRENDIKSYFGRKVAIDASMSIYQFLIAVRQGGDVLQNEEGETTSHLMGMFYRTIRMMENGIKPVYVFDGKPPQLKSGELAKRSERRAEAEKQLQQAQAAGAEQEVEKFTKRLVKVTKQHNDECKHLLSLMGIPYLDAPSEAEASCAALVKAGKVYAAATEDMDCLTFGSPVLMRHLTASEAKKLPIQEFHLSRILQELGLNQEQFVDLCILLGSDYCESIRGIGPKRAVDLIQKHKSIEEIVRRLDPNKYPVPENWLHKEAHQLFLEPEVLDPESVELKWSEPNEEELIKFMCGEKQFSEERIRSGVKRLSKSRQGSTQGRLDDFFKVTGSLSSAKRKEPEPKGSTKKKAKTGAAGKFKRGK
Sequence of M-phase phosphoprotein 8 (Homo sapiens) (Q99549 whole entry, looked up): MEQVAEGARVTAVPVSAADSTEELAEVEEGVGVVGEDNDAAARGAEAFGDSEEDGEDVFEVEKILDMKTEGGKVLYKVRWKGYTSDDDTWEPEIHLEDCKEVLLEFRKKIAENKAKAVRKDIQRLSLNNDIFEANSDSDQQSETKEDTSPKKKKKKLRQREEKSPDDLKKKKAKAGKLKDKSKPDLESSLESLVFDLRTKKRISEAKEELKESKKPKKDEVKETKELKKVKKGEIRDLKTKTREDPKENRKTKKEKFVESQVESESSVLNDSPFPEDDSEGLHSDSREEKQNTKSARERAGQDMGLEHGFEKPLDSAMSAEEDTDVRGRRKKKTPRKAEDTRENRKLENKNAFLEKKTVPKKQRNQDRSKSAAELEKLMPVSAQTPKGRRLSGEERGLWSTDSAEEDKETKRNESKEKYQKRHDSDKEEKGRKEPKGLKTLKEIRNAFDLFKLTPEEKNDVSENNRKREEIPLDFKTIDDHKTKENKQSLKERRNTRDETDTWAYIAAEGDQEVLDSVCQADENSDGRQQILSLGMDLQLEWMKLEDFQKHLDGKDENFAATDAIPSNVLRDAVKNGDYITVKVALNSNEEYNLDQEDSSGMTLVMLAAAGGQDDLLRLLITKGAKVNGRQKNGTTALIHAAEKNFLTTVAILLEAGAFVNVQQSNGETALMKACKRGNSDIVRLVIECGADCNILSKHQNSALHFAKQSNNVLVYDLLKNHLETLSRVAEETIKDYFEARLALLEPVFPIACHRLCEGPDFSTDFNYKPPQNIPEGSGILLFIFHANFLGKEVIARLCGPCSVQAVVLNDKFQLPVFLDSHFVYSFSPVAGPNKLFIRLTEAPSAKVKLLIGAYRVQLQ
Sequence of Thyrotropin receptor (Homo sapiens) (P16473 whole entry, looked up): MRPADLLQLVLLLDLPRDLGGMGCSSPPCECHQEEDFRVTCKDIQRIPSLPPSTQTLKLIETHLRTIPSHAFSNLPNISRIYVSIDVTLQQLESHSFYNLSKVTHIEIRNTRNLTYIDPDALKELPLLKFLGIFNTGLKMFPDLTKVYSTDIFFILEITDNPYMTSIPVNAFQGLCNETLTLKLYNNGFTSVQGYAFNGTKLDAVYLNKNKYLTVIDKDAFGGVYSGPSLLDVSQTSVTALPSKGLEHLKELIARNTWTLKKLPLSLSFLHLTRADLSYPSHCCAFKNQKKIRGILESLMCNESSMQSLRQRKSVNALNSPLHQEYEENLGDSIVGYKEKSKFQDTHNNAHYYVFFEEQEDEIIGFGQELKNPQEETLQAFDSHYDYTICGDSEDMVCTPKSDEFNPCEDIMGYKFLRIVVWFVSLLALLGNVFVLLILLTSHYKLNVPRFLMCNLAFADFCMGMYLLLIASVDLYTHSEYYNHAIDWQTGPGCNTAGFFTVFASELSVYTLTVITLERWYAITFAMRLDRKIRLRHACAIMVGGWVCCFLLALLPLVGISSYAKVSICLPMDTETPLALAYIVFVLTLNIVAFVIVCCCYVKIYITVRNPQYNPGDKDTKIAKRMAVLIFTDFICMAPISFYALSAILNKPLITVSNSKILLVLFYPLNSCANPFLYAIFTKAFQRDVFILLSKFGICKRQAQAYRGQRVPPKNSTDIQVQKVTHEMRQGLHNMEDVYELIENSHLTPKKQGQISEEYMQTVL
Sequence of Methanococcus maripaludis chaperonin (MmCpn) (Q6LX38 1-543): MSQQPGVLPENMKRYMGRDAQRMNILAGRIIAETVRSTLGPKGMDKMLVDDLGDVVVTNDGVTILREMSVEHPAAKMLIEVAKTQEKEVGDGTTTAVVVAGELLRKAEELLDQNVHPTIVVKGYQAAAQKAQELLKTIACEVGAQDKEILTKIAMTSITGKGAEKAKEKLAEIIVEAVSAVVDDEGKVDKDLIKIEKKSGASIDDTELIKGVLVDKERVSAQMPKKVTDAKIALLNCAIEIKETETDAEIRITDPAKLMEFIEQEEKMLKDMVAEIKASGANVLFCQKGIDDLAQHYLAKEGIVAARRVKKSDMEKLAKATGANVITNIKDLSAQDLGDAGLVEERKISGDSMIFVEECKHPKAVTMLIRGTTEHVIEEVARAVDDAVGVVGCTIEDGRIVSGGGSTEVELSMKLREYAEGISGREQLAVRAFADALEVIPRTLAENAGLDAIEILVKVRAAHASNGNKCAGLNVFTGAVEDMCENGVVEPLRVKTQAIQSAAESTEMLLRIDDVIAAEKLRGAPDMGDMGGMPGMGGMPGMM

For `CCOC(=O)Nc1ccc(NCc2ccc(F)cc2)nc1N`, the compound was classed as inactive in assay [1]. In assay [2], the Potency is 39.8 µM (active).
On to `COc1ccc(CN2CCNCC2)c(OC)c1OC`, for which the Potency entry in [3] is “inactive”.
Consider `CCNc1nc(Cl)nc(NCC)n1`, for which the Potency result in assay [3] is “inactive”.
For `Brc1c(NC2=NCCN2)ccc2nccnc12`, in assay [1], the result was inactive.
For the compound `CC(N)C(=O)OC(C)(C)Cc1ccc(Cl)cc1` (stereo not given), in [4], the Potency result is “inactive”. Moreover, the result in assay [5] and in [6] was inactive.
Consider `CCCCCCCCC(=O)NCc1ccc(O)c(OC)c1`, for which, in [4], the Potency result was “inactive”. In addition, the compound was called inactive in [6].
`Cc1ccc(N=CN(C)C=Nc2ccc(C)cc2C)c(C)c1`: the Potency result in [3] is “inactive”.
On to `O=c1n(Cl)c(=O)n(Cl)c(=O)n1Cl`, for which the Potency entry in assay [3] is “inactive”.
On the same count and under the same terms, for `CCN(CC)CCOC(=O)C(C)(c1ccccc1)c1ccccc1` the value was “inactive”.
Turning to `NC(=O)CN1CCCC1=O`, the compound was classed as inactive in [1], in [7], in assay [5] and in assay [8]. Also, the Potency result in assay [4], in assay [2], in assay [9], in [10] and in [3] was “inactive” each time.
For `CNC(=O)NC(O)C(Cl)(Cl)Cl` (stereo not given), the Potency result in assay [3] was “inactive”.
Still for that read-out and setting: the value for `OC(O)C(Cl)(Cl)Cl` was “inactive”.
On to `CN1C[C@H](C(=O)N[C@]2(C)O[C@@]3(O)[C@@H]4CCCN4C(=O)[C@H](Cc4ccccc4)N3C2=O)C[C@@H]2c3cccc4[nH]cc(c34)C[C@H]21`, for which the Potency entry in assay [4] and in [9] was “inactive” throughout. Moreover, the Potency in assay [10] is 8.91 µM (active).
Consider `C#C[C@]1(O)CC[C@H]2[C@@H]3CCC4=CC(=O)CCC4=C3C=C[C@@]21CC`, for which the Potency result in assay [3] is “inactive”.
`c1ccc2nc(N3CCNCC3)ccc2c1`: the Potency result in assay [4] is “inactive”. Also, the result in assay [5] was inactive.
Consider `NC(N)=NC(=O)c1nc(Cl)c(N)nc1N`, for which, in assay [1], the result was inactive.
Same read-out and setting: for `CC[C@H]1CN2CCc3cc(OC)c(OC)cc3[C@@H]2C[C@@H]1C[C@H]1NCCc2cc(OC)c(OC)cc21` the value was “inactive”.
Take `Cc1cc(C(C)(C)C)cc(C)c1CC1=NCCN1`: in assay [4], the Potency entry was “inactive”.
Consider `NC(N)=N/N=C/c1c(Cl)cccc1Cl`, for which, in [9], the Potency result was “inactive”.
As for `O=C(O)c1nn(Cc2ccc(Cl)cc2Cl)c2ccccc12`, the compound was classed as inactive in assay [1], in assay [7], in assay [5], in [6] and in assay [8]. Besides, the Potency entry in [4], in assay [2], in assay [9], in assay [10] and in assay [3] was “inactive” each time.
In the case of `COC(=O)C1=CCCN(C)C1`, the compound was classed as inactive in assay [1], in [7], in assay [5] and in assay [8]. In addition, the Potency result in [4], in assay [2], in [9] and in assay [10] was “inactive” each time.
Consider `CCCCCCCCCCCC[N+](C)(C)CCOc1ccccc1`, for which, in assay [3], the Potency entry is “inactive”.
Still for that read-out and setting: for `CC(C)(C)OC(=O)c1ncn2c1[C@@H]1CCCN1C(=O)c1c(Br)cccc1-2` the value was “inactive”.
Regarding `NC(N)=NCCC[C@H](N)C(=O)O`, the compound was classed as inactive in [1]. The Potency entry in assay [2] is “inactive”.
Regarding `O=C1CC2(CCCC2)CC(=O)N1CCCCN1CCN(c2ncccn2)CC1`, the Potency result in assay [2] is “inactive”.
Regarding `NC(=O)[C@@H]1CSSCCC(=O)N[C@@H](CCCCN=C(N)N)C(=O)NCC(=O)N[C@@H](CC(=O)O)C(=O)N[C@@H](Cc2c[nH]c3ccccc23)C(=O)N2CCC[C@H]2C(=O)N1` ([Mpa][hArg]GDWPC-NH2; disulfide 1-7), the Potency entry in assay [3] was “inactive”.
The same measure, in the same setting: the value for `Oc1ccc2[nH]cc(CCCCN3CC=C(c4ccccc4)CC3)c2c1` was “inactive”.
On to `COc1ccc(C(=O)N2CCCC2=O)cc1`, for which the Potency entry in assay [4], in [2], in assay [9] and in assay [10] was “inactive” throughout. Further, the call in assay [7], in [5], in assay [6] and in assay [8] was inactive.
Take `C[N+](C)(C)CCCCCCCCCC[N+](C)(C)C`: the compound was called inactive in assay [1].
Regarding `COC(=O)C1=C(C)NC(C)=C(C(=O)OC)C1c1ccccc1[N+](=O)[O-]`, the Potency in assay [4] is 39.8 µM (active); in assay [2], 35.5 µM (active); in assay [9], 2.59 µM (active).
`CCNC(=O)NCc1cccc(Cl)c1`: in assay [3], the Potency was 15.8 µM (active).
As for `NCc1cccnc1`, the Potency result in assay [3] is “inactive”.
Consider `ClC1=C(Cl)C2(Cl)C(CBr)CC1(Cl)C2(Cl)Cl` (stereo not given), for which the Potency result in assay [3] was “inactive”.
Turning to `CNC(=O)Oc1ccc2c(c1)[C@]1(C)CCN(C)[C@@H]1N2C`, the Potency result in assay [4] was “inactive”.
